In all, about 48,000 compounds went through this assay and about 13,000 (27%) showed an effect of 50% or more. Some of the results follow.
Each compound was assayed on Wolbachia pipientis (assay: Anti-Wolbachia Cell-Based Screen). Details: 5 µM.
Type: functional
Set-up: scale not given: in the data most compounds retested in dose-response had high values

| Compound | Percent Effect [%] |
| --- | --- |
| CS(=O)(=O)N1CCO[C@@H]2CN(C(=O)c3cccnc3)C[C@@H]2C1 | 94.69 |
| O=C1CCC2(CCCN(C(=O)Cc3ccccc3)C2)N1 (centres undefined) | -74.63 |
| O=C1CC2(CCSC2)C(=O)N1Cc1ncc(-c2ccccc2)o1 (centres undefined) | -14.26 |
| CC(=O)NC1CCN(c2cc(C3CCNCC3)nc(C)n2)C1 (centres undefined) | -6.629 |
| Cc1cc(N(C)CCN(C)C)n2nc(C)cc2n1 | -8.762 |
| CN(C)C(=O)CN1CCC2(C1)CN(CC1CCOCC1)C2 | -9.984 |
| O=C(c1nc(=O)[nH][nH]1)N1CCCC(c2cc(C(F)(F)F)[nH]n2)C1 (centres undefined) | -1.931 |
| CC(C)CCN1CC[C@H](c2nnc(Cc3c[nH]c4ccccc34)o2)C1 | -3.447 |
| CN(CCO)c1nc(-c2ccccn2)nc2c1CCNC2 | -7.259 |
| O=C(Nc1cc(C(F)(F)F)ccc1Cl)c1ccc(N2CCOCC2)nn1 | -2.027 |
| O=C1CC(c2cccnc2)c2c(c(C(=O)O)cn2-c2ccccc2)N1 (centres undefined) | 6.777 |
| Cc1ccccc1-n1cnnc1SCCOCC1CCCO1 (centres undefined) | -11.81 |
| CCOCC(O)CN1CCN(C(=O)c2cccc(F)c2)CC1 (centres undefined) | 0.952 |
| CC(C)c1ccsc1C(=O)N1CCCN(Cc2cscn2)CC1 | 10.39 |
| CNC(=O)C1CCN(c2nccc(CCC(F)(F)F)n2)C1 (centres undefined) | -10.68 |
| COCCN1CCCC1(C)c1nc(C)cc(N)n1 (centres undefined) | 125.2 |
| CC(O)Cc1cn(CC2CCN(C3CCSCC3)CC2)nn1 (centres undefined) | -14.87 |
| Cn1cncc1CN1CCC2(CCCN2c2ncccn2)CC1.O=C(O)C(F)(F)F | 7.027 |
| Cc1nn(C)cc1CN1CCCC1c1cccc(Nc2nccs2)n1 (centres undefined) | 88.47 |
| Cc1nc(C)c(CN2CCOC(Cc3ccccc3Cl)C2)nc1C (centres undefined) | -25.93 |
| COCCC(=O)N1CCC2(CCN(Cc3cccc(F)c3)CC2)C1.O=C(O)C(F)(F)F | -14.27 |
| O=C1C(NCc2nnc3n2CCCC3)CCCN1c1cccc(F)c1 (centres undefined) | -1.768 |

| Compound | Percent Effect [%] |
| --- | --- |
| COc1nc2c(cc1C(=O)N1C[C@@H](N)C[C@H]1C(=O)NC(C)C)CCC2 | 2.559 |
| COc1ccccc1CN(Cc1nc(C)no1)C1CC1 | 102.6 |
| CC(=O)N(C)CCc1nc(-c2cc(C(N)=O)co2)cs1 | -0.5467 |
| Cc1ccn(-c2ccc(N3CCN(Cc4ccccn4)CC3)nn2)n1 | -3.971 |
| N#Cc1cccc(CN2CC[C@@H]3CN(c4ncccn4)CCO[C@@H]3C2)c1.O=C(O)C(F)(F)F | 115.7 |
| Cc1nn(C)c(C)c1CN(CCO)C(=O)C1COc2ccccc2C1 (centres undefined) | -4.476 |
| O=C(c1ccccc1C(F)(F)F)N1CC[C@@H](N2CCC(O)CC2)[C@H](O)C1 | -4.117 |
| c1cnc2[nH]c(C3CCNCC3)c(CN3CCOCC3)c2c1 | 102.1 |
| CC(C)NS(=O)(=O)c1cc(C(=O)O)cc(-c2ccc(CN(C)C)cc2)c1 | -14.22 |
| CC(=O)N1CCN(Cc2ccc(F)c(C(F)(F)F)c2)CC(O)C1 (centres undefined) | -17.39 |
| Cc1cc(C2CCCN2Cc2nnc(-c3ccco3)o2)on1 (centres undefined) | 10.62 |
| Cc1noc(C)c1-c1n[nH]c2c1CN(S(=O)(=O)c1cccs1)CC2 | 16.83 |
| CCCc1n[nH]c(C2CN(CC(=O)N(C)Cc3ccco3)CCO2)n1 (centres undefined) | -31.39 |
| CNC(=O)C1CN(c2cc(C)ncn2)CCN1Cc1ccccc1 (centres undefined) | 91.54 |
| CCc1nccn1C1CCCN(C(=O)c2ccnc(N(C)C)c2)C1 (centres undefined) | 1.194 |
| CC(Cn1cccn1)NCC(=O)NC1(C#N)CCCCC1 (centres undefined) | 4.138 |
| CCc1nnc2n1CCN(c1nc3ccccc3o1)C2 | -17.82 |
| Cc1cn(-c2ccccc2)nc1NS(=O)(=O)c1cccc(C(=O)O)c1 | 12.37 |
| COCC1CN(C(=O)c2cnc(C)cn2)Cc2ncnn2C1 (centres undefined) | -2.14 |
| Cc1nc(CN2CCCC(N(C)c3cnc4ccccc4n3)C2)no1 (centres undefined) | -0.8744 |
| Cc1cccc(S(=O)(=O)N2C[C@H]3C[C@H](C(=O)N(C)C)[C@@H](C2)O3)c1 | -13.43 |
| c1ccc(Cc2nnc(CN3CCCC3Cn3cccn3)o2)cc1 (centres undefined) | 131.9 |

| Compound | Percent Effect [%] |
| --- | --- |
| Cc1nc(CN2CCCN(CC(=O)Nc3cccnc3)CC2)no1 | -4.253 |
| CN1[C@H](Cn2cncn2)C[C@@H]2CN(Cc3cccc(C#N)c3)CC[C@@H]21.O=C(O)C(F)(F)F.O=C(O)C(F)(F)F | 3.665 |
| CC(C(=O)NCC1(c2c(F)cccc2F)CCCC1)S(C)(=O)=O (centres undefined) | 26.11 |
| Cc1nccn1-c1ccc(CNC(=O)c2ccc([S+](C)[O-])cc2)cn1 (centres undefined) | 4.955 |
| CC(=O)N1CCC(n2nccc2-c2cnc(N)nc2)CC1 | 106.3 |
| CC(C)(C)NC(=O)N1CCC(Oc2ccc(C(F)(F)F)cn2)CC1 | 116.4 |
| O=c1[nH]c2c(c(=O)n1C1CCCCC1)CCC2Nc1ccccc1Cl (centres undefined) | 4.437 |
| CC(C)(C)OC(=O)N1CCC(NCc2cnn(C(C)(C)C)c2)CC1 | -19.8 |
| CCN(C(=O)c1cccc2c1OCO2)c1ccc(Br)cn1 | -0.9868 |
| Cc1nn(C)c2nc3c(c(C(=O)/N=c4\[nH]nc(C(C)C)s4)c12)CCC3 | 112.1 |
| Cc1cc(NC(=O)CCN2CCn3c(nnc3C3CC3)C2)no1 | -0.2298 |
| Cc1cccc(C(=O)NCc2ccnc(N(C)C)c2)n1 | -3.78 |
| CN(C)CC(=O)N1CCO[C@@H]2CC(COCc3ccncc3)C[C@H]21 (some centres undefined) | 100.6 |
| CC(=O)NCC[C@H]1CC(C)(C)Oc2ccccc21 | 133.5 |
| Cc1noc(C)c1CN(C)Cn1nccc1-c1cccnc1 | -3.571 |
| Cc1nn(C)c2nc(-c3ccccn3)nc(NCCC3CCCN3C)c12 (centres undefined) | -7.173 |
| Cc1oc(-c2cccc(F)c2)nc1CN1CCOCS1(=O)=O | -0.8413 |
| CNC(=O)C(C)(C)N1CCC[C@H]1C(=O)NC1CC1 | 8.345 |
| NC(=O)CN1CCCC(CCCc2ccccn2)(C(N)=O)C1 (centres undefined) | 100.4 |
| COc1cc2nc(NCc3scnc3C)nc(N)c2cc1OC | 7.61 |

— ChEMBL document CHEMBL3988442, “University of Dundee, Small-Polar-MMV Screening Library” (2021)
